In the library only some 4.7% were active in any assay of this set; here they are far more common.
D1 ag – Allosteric Agonists of the Human D1 Dopamine Receptor: qHTS. D(1A) dopamine receptor (Homo sapiens), P21728. HEK293 T-REx D1 cells, calcium flux, agonist mode. activation, % at 2 µM. 360,000 compounds, 1% hits. AID 504660, 2011
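Agonism was scored from calcium flux recorded over 180 s (1 read/s) after pintool compound addition, following a 10-cycle baseline. Cells were inducible force-coupled HEK293 TREx D1, plated overnight at 30 C and loaded with no-wash calcium dye.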
TRHR enhancer – qHTS for Small Molecule Agonists and Allosteric Enhancers of Human TRH Receptor: Primary Screen for Enhancers; Thyrotropin-releasing hormone receptor (Homo sapiens), P34981; TRHR cells, fluo-8 calcium fluorescence, EC20 TRH enhancement; enhancement, % at 2 µM; 360,000 compounds, 0.66% hits; AID 493056, 2011; in the data active = enhancement above about 30%
Target sequence (P34981 whole entry, looked up): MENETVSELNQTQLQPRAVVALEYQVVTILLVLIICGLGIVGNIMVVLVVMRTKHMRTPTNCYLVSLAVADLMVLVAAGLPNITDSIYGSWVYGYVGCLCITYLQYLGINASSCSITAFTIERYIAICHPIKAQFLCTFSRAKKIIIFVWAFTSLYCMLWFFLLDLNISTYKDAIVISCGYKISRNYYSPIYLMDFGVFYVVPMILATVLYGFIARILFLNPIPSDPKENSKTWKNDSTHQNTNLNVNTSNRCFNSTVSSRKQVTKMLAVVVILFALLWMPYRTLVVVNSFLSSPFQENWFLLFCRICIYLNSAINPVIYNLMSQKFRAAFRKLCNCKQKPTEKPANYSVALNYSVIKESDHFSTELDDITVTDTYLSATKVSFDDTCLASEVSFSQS
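TRHR-expressing cells loaded with fluo-8 calcium dye were read kinetically (ex 480/em 530) during compound addition, then stimulated with an EC20 of TRH (10 nM final). Enhancement of the Gq-mediated intracellular calcium response was scored.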
TRHR agonist – qHTS for Small Molecule Agonists and Allosteric Enhancers of Human TRH Receptor: Primary Screen for Agonists; Thyrotropin-releasing hormone receptor (Homo sapiens), P34981; TRHR cells, calcium flux fluo-8, FDSS agonist mode; activation, % at 2 µM; 360,000 compounds, 0.18% hits; AID 493084, 2011
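TRHR-expressing cells, plated overnight in medium with 10% serum, were loaded with fluo-8 calcium dye at room temperature. After a 10 s baseline, library compound was pin-added and calcium release was recorded kinetically (ex 480/em 530) as agonist response.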
D1 antag – Antagonist of Human D 1 Dopamine Receptor: qHTS | activity change, negative = inhibition, % at 10 µM | 360,000 compounds, 3.2% hits | HEK293 TREx D1 cells, calcium flux, dopamine EC80; hits give low values | D(1A) dopamine receptor (Homo sapiens), P21728; in the data active = activity change below about -30%
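Cells carrying a force-coupled, tetracycline-inducible human D1 receptor report calcium flux. Each well gets a 10 s baseline, compound with 180 s monitoring, then an EC80 dopamine stimulus with a second 180 s kinetic read.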
D1 PAM – Potentiators of Human D1 Dopamine Receptor: qHTS | D(1A) dopamine receptor (Homo sapiens), P21728 | 360,000 compounds, 0.036% hits | HEK293 TREx D1 cells, calcium flux, dopamine EC20 potentiation | potentiation, % at 10 µM; in the data active = potentiation above about 30%
A number is an active result; 0 = inactive; - = no result given; ! = repeats disagree. Cut-off read from the data, not from the text of the source, unless noted: active = activation above about 30%; inactive = the rest.

SMILES	D1 ag	TRHR enhancer	TRHR agonist	D1 antag	D1 PAM
CCOc1ccc(NC(=O)N2CCC(c3ccc(C)cc3)C2)cc1 (stereo not given)	0	0	0	-31!	0
CCOC(=O)C1=C(C)NC(C)=C(C(=O)OC)C1c1ccco1 (stereo not given)	0	0	0	0	0
O=c1c2cc3c(cc2[nH]c(=S)n1C1CCN(Cc2ccccc2)CC1)OCO3	0	0	0	-31.8	0
OC(COc1ccc(Br)cc1)CN1CCC(Cc2ccccc2)CC1 (stereo not given)	0	0	0	-42.9	0
CC(C)[C@H](NC(=O)N1CC(=O)Nc2ccccc21)C(=O)N[C@H](C(=O)O)c1ccccc1	0	30	0	0	0
O=C(Cc1c(F)cccc1Cl)NNC(=S)Nc1ccc(S(=O)(=O)Nc2ncccn2)cc1	0	0	0	0	0
COc1ccc(NC(=O)C2CC(c3c(F)cccc3Cl)=NO2)cc1 (stereo not given)	0	0	0	0	0
CN(C)c1ccc(/C=C2\N=C(c3ccc(Cl)c([N+](=O)[O-])c3)NC2=O)cc1	34.9	0	0	0	0
COc1cc2nc(Nc3ccc(C)c(C)c3)nc(N)c2cc1OC	0	0	0	-35.3!	0
COc1ccc(-c2cc(C(F)(F)F)nc(SCC(=O)NCCc3ccc(OC)c(OC)c3)n2)cc1	0	0	0	0	0
O=C(c1ccc(Cn2cnnn2)cc1)N1CCCC(Nc2ccc(F)cc2)C1 (stereo not given)	0	0	0	0	0
CCCCOC(=O)c1ccc(Nc2ncnc3c2cnn3-c2cccc(C)c2)cc1	0	0	0	0	0
O=C1NC(=O)N(Cc2ccccc2F)C1=O	0	0	0	0	0
N#C/C(=N\Nc1cccc(C(F)(F)F)c1)C(=O)c1ccsc1	0	0	0	-32	0
Cc1sc(NC(=O)CSc2nnnn2C2CCCCC2)c(C#N)c1C	0	0	0	-33.5	0
CCOc1ccc(NS(=O)(=O)c2ccc(C(=O)NCC(c3ccc(OC)cc3)N3CCCC3)cc2)cc1 (stereo not given)	0	0	0	0	0
CC1CCCCN1C(=O)c1ccc(COc2ccc([N+](=O)[O-])cc2)o1 (stereo not given)	0	0	0	-35.6	0
COc1ccc2c(c1)[nH]c1c(=O)n(CCCN3CCOCC3)cnc12	0	0	0	-31	0
CC(=O)NC(NC(=S)Nc1ccc(S(N)(=O)=O)cc1)C(Cl)(Cl)Cl (stereo not given)	0	0	0	0	0
COc1cc([N+](=O)[O-])ccc1N/C=C/C(=O)c1cccs1	42	0	0	0	0
O=C(C1=NN(c2ccccc2)C2C(=O)N(c3cccc(Cl)c3)C(=O)C12)c1ccccc1 (stereo not given)	104	0	41	0	0
Cn1cnc([N+](=O)[O-])c1Oc1cccc2ccccc12	0	37.5	0	0	0
CCOC(=O)c1sc(Nc2nc3ccc(OC)cc3s2)cc1C	0	0	0	-36	0
O=C(CSc1ncccn1)n1c2c(c3ccccc31)CCCC2	0	0	0	-43	0
CCN1CCSc2ccc(C(=O)NC(C)c3ccccc3)cc21 (stereo not given)	0	0	0	0	0
SMILES	D1 ag	TRHR enhancer	TRHR agonist	D1 antag	D1 PAM
COc1cc(NS(C)(=O)=O)ccc1Nc1c2ccccc2nc2ccccc12	0	0	0	-48.8	0
CC(C)CCN(C(=O)CCSc1ccc(F)cc1)c1c(N)n(Cc2ccccc2)c(=O)[nH]c1=O	0	0	0	0	0
COc1ccc(Cn2c(=O)c3cccnc3n(Cc3ccc([N+](=O)[O-])cc3)c2=O)cc1	0	0	0	0	0
O=C(O)c1ccc2c(=O)[nH]c(CCl)nc2c1	0	33	0	0	0
O=C(NCCc1csc(-c2ccccc2)n1)c1ccco1	0	0	0	-30.4	0
C[C@@]12CC(=O)NC1N(C(=O)c1cccc(C(F)(F)F)c1)C(c1ccccc1O)C2 (stereo not given in full)	0	0	0	-	0
CCC(C(=O)Nc1cc(-c2nc3cccnc3s2)ccc1C)c1ccccc1 (stereo not given)	0	0	0	0	0
OCCc1c[nH]c2ccc(OCc3ccccc3)cc12	0	0	0	0	0
O=C(NCC(c1ccc(Cl)cc1)N1CCCCC1)c1ccc(F)cc1 (stereo not given)	0	0	0	0	0
COc1ccc(NC(=O)C2CCCN2C(=O)Nc2ccc(OC)cc2)cc1 (stereo not given)	0	0	0	0	0

Bioassay records from PubChem.
